# KCNH2 3.1 block = KCNH2 3.1 (human) potassium channel inhibition | U2OS KCNH2 3.1, thallium flux FluxOr; hits give low values | activity change, % (tested at about 1.8 µM) | 0.95% of 340,000 active;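 active = maximum activity change below -70%; inconclusive = maximum activity change from -70% to -50%; inactive = maximum activity change above -50%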;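 note: thallium influx rate constant from kinetic fluorescence after stimulation buffer; % is set by controls: 0 for no effect and ±100 for the full control effect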
#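 Measured as rate of thallium-driven FluxOr signal in transduced U2OS cells carrying the 3.1 channel, read kinetically for 2 min upon stimulation; values are rate constants scaled to DMSO control wells.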
# MBNL1-CUG inh = blocks human MBNL1 binding to CUG repeat RNA | Potency, µM (series often up to 57.5 µM), without a hit: top-dose activity change, negative = inhibition, actives largely listed as inhibitors | Q9NR56 | AID 2675 | TR-FRET MBNL1-His/biotin-(CUG)12 binding, 665/545 ratio | 0.036% of 280,000 active; active = well fitted inhibition curve with a large enough effect in the signal ratio, with a control signal flat, not every such curve was filed as active; inconclusive = small, poorly fitted or top-dose-only effect, or effect the other way, or a change in a side signal; inactive = no such curve, though single readings can be large or run the other way; the % refers to the signal ratio; note: potency is the fitted concentration of half-maximal effect; % is set by controls: 0 for no effect and ±100 for the full control effect
#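 TR-FRET readout: Ex 340 nm, 665/545 nm emission ratio, normalized to buffer-only (basal) and MBNL1-(CUG)12 controls. Complex of MBNL1-His with Biotin-(CUG)12, compounds 92 nM–58 uM, incubated 60 min at room temperature.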
# TRPV1 ag = agonists of human vanilloid receptor 1 (TRPV1) | 0.19% of 320,000 active | TRPV1-expressing cells, Fluo-8 calcium influx, agonist mode | activation, % at 8.33 µM | AID 540275 | Q8NER1; in the data active = activation above about 80%; inconclusive = between about 30% and that limit; note: 0% is about no effect
#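 TRPV1-expressing cells were cultured overnight at 35.5C and loaded with Fluo-8 calcium dye for 40 to 90 min at room temperature. After a 10 s baseline, compound was added and calcium influx was read kinetically for 3 min (ex 480/em 520 nm).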
# KCNH2 WT inh = blocks the wildtype human KCNH2 potassium channel; activity change, % at 1.84 µM; AID 720551; U2OS, BacMam KCNH2, thallium flux FluxOr; hits give low values; 0.37% of 340,000 active; Q12809;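 active = maximum activity change below -70%; inconclusive = maximum activity change between -70% and -50%; inactive = maximum activity change above -50%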; note: % is set by controls: 0 for no effect and ±100 for the full control effect
# Target sequence (Q12809 whole entry, looked up): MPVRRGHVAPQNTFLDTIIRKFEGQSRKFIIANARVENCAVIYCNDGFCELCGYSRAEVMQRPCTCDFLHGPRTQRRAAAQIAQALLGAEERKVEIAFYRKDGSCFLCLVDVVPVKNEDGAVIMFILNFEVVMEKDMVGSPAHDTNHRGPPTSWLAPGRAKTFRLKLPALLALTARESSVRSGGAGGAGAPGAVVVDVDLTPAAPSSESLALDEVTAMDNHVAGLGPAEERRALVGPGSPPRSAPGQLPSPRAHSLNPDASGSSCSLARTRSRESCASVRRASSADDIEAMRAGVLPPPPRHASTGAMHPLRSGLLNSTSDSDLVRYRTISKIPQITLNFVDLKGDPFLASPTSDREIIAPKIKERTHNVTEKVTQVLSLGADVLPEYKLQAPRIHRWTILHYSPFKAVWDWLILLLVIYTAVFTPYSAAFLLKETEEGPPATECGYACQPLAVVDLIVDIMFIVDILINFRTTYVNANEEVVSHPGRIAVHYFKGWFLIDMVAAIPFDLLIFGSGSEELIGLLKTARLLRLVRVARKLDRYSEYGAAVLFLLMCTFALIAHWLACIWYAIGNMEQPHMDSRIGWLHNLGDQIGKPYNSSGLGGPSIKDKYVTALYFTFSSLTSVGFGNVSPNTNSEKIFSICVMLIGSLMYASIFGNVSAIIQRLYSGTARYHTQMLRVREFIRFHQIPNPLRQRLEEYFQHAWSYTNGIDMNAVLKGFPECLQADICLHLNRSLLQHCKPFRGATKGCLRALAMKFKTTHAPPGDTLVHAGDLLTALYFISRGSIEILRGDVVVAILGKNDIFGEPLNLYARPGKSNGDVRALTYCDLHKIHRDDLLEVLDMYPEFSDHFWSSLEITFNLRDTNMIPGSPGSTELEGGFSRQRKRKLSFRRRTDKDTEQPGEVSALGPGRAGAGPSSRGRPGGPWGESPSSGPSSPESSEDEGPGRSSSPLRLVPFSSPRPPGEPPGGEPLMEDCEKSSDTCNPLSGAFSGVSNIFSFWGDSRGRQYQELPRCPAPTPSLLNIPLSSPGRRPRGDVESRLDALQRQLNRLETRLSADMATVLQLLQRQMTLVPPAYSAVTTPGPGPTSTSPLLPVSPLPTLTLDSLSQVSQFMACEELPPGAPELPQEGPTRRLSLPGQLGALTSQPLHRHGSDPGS
#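 U2OS cells transduced with wild-type KCNH2 virus are loaded with FluxOr dye for 45 min, and thallium flux is measured in kinetic reads before and after stimulation buffer. Rate constants are normalized to DMSO controls.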
# TRPV1 PAM = human TRPV1 potentiation; Q8NER1; TRPV1-expressing cells, Fluo-8 calcium influx, capsaicin EC20 potentiation; potentiation, % at 8.33 µM; 0.02% of 320,000 active; in the data active = potentiation above about 80%; inconclusive = between about 30% and that limit; note: 0% is about no effect
#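 TRPV1-expressing cells were cultured overnight at 35.5C and loaded with Fluo-8 calcium dye for 40 to 90 min at room temperature. After a 10 s baseline, compound was added and calcium influx was read kinetically for 3 min (ex 480/em 520 nm).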
# An asterisk follows results filed as active; ? = inconclusive; . = no result shown; [ ] = remark or other dose. Sampled rows, rich in hits. Any-hit rate of the full collection: about 1.3%.
SMILES,KCNH2 3.1 block,MBNL1-CUG inh,TRPV1 ag,KCNH2 WT inh,TRPV1 PAM
C/C(=N\NC(=O)CN1CCN(Cc2ccccc2)CC1)c1ccncc1,2,.,.,5,.
Cc1nc(Cl)sc1C(=O)Nc1ccc(C(C)(C)C)cc1,-6,-8%,80*,-17,-2
COc1ccc(CC(=O)OCC(=O)c2ccc[nH]2)cc1,13,.,0,-284*,2
Cc1c(-n2c(SCC(=O)C(C)(C)C)nc3ccccc3c2=O)c(=O)n(-c2ccccc2)n1C,1,-5%,-4,22,30
O=C(NCc1ccco1)c1cnn2c1NC(c1ccc(Br)cc1)CC2C(F)(F)F (configuration not stated),0,-4%,1,-71*,-2
CCOc1ccc(S(=O)(=O)Nc2c(C)n(C)n(-c3ccccc3)c2=O)cc1,17,1%,0,-197*,-5
O=C(CSc1ncccc1C(=O)O)NC1CCCCCCC1,-79*,-12%,0,-3,7
CC(=O)c1sc(-c2c(C)nc3sccn23)nc1C1CCCC1,.,9%,.,.,.
CC1CCN(CCCNC(=O)COc2cc(=O)n(C)c3ccccc23)CC1,-4,-6%,2,13,-4
Ic1ccc(N2CCN(Cc3c[nH]c4ncccc34)CC2)cc1,-79*,.,3,-19,-9
O=C(CCCC(=O)N(c1ccc2c(c1)OCCO2)C(C(=O)NC1CCCCC1)c1ccc(F)cc1)Nc1ccccn1 (configuration not stated),-76*,-7%,16,-4,-21
COc1ccc(-c2nnc(C3CCN(S(=O)(=O)c4ccccc4)CC3)o2)cc1,1,2%,4,-1,23
C=CCSc1nnc(NC(=O)c2cccc(S(=O)(=O)N3CCOCC3)c2)s1,-11,-1%,26,18,-19
COc1cccc(CNC(=S)Nc2cccc(Cl)c2C)c1,-1,0%,87*,-4,-26
Cc1ccc(C(c2nnnn2Cc2cccs2)N2CCN(Cc3ccc4c(c3)OCO4)CC2)cc1 (configuration not stated),-95*,5%,2,-110*,16
Cc1cc(C)c[n+](CC(=O)c2ccc(C)c([N+](=O)[O-])c2)c1,0,26%,-1,1,-3
CC(=O)Nc1c(C(=O)Nc2ccc3c(c2)OCO3)oc2ccccc12,6,13%,?,-72*,-13
O=C(Nc1c(F)cc(F)cc1Br)c1cc(S(=O)(=O)N2CCN(c3ccccn3)CC2)ccc1F,-10,.,3,-1,-5
CCN1CCN(CC(=O)Nc2ccc(C(C)=O)cc2)CC1,2,?,-5,40,16
N#Cc1cccc(C#N)c1Oc1ccc(S(=O)(=O)Nc2ccc(Cl)cc2)cc1,-5,-9%,14,-2,3
Cc1cc(C)cc(NC(=O)CN2CCN(CCN=CC3=C(O)CC(C)(C)CC3=O)CC2)c1,-93*,-2%,-3,5,-55
COc1ccc(CN2CCC(Oc3cc(C(=O)NC4CC4)ccc3OC)CC2)c(O)c1,-94*,-11%,0,-109*,27
O=C(CCN1CCN(c2ccc([N+](=O)[O-])cc2)CC1)c1ccc(Cl)cc1,-113*,9%,1,-77*,3
COc1cccc(/C=N/NC(=O)c2nnn(-c3nonc3N)c2CN(C)C2CCCCC2)c1,-17,.,.,15,.
CCCCc1ccc(NC(=O)C(=O)NCCN2CCN(C(=O)c3ccc([N+](=O)[O-])cc3)CC2)cc1,-101*,-7%,-6,?,4
SMILES,KCNH2 3.1 block,MBNL1-CUG inh,TRPV1 ag,KCNH2 WT inh,TRPV1 PAM
O=C(CCCCn1c(=S)[nH]c2ccsc2c1=O)NCc1ccco1,-71*,6%,1,-14,-5
CN(CCOc1ccc(Cl)cc1)CC(=O)Nc1ccc(OC(F)F)cc1,-85*,4%,18,-8,-12
COc1cc(Cl)c(CN2CCC(CO)(CCOc3ccccc3)CC2)cc1OC,-94*,0%,7,-74*,0
c1ccc(-c2nc3nonc3c3nc4ccccc4n23)cc1,-80*,56%,-1,5,8
CC(=O)c1ccc(N2CCN(C(=O)Nc3ccc(Cl)cc3)CC2)cc1,-1,34%,84*,-12,-18
Cc1coc2c(C)c3oc(=O)c(CCC(=O)NCCCN4CCOCC4)c(C)c3cc12,11,-5%,-2,0,-7
OCCN1CCN(c2nc(NCc3ccco3)c3ccccc3n2)CC1,-19,0%,-6,18,8
CC[C@]12c3[nH]c4ccc(OC)cc4c3CCN1C(=O)C(CC(=O)NCCCn1ccnc1)C[C@@H]2C(=O)N1CCN(C(=O)c2ccco2)CC1 (some centres not stated),-7,.,.,41,.
CCN1CCN(CCCN(Cc2ccco2)C(=S)Nc2ccccc2Cl)CC1,-1,-3%,-2,9,128*
COc1ccc(CCNC(=O)C2CC(=O)N(C3CCCCCCC3)C2)cc1OC (configuration not stated),-201*,-2%,1,-20,1
COC(=O)C1=C(C)N(CCCCCC(=O)O)C(=O)NC1c1ccccc1 (configuration not stated),1,.,.,0,.
Cc1ccc(O)c(NC(=O)CSc2ccc(Cl)cc2)c1,-105*,-9%,?,-12,0
CCOC(=O)C1CCN(C(=O)c2ccc3c(=O)n4nc(Nc5ccccc5OC)sc4nc3c2)CC1,-75*,.,.,-3,.
Cc1ccc(C(=O)N/C(=C\c2ccc(Cl)cc2)C(=O)NCCN2CCOCC2)cc1,?,4%,-7,-93*,8
CCN(CCNC(=O)c1ccc(C#N)cc1)c1cccc(C)c1,-5,-11%,91*,5,-5
COc1ccccc1CNC(=O)CCC(=O)Nc1nnc(C)s1,-4,4%,0,-298*,2
COc1cccc(NC(=O)CN(C)C(=O)c2ccc(NC(=O)CC3SC(N4CCCC4)=NC3=O)cc2)c1 (configuration not stated),4,.,.,-13,.
Cc1ncoc1C(=O)Nc1ccc(Oc2ccccc2)cc1,-16,4%,84*,3,-23
CCOC(=O)N1CCN(Cc2nc(N)nc(Nc3ccc(Cl)cc3)n2)CC1,-100*,18%,5,6,2
Nc1nonc1-n1nnc(C(=O)N/N=C/c2ccc(OCc3ccccc3F)cc2)c1CN1CCCCC1,-100*,0%,-1,2,-6
COc1ccc(C2NC(=S)NC(C)=C2C(=O)N2CCOCC2)cc1 (configuration not stated),3,-1%,-1,-278*,3

# Screening data deposited in PubChem BioAssay by National Center for Advancing Translational Sciences (NCATS).
